These results are taken from the supplement of paper PMC6555819.

Assay in all cases: PBM binding z-score (relative to random genomic background probes); higher = stronger binding; sequences stand for … in GC…GCGATTGACAGCGTAGAATGAAGG
Assay [1] relates to FXR:RXRa (NR concentration 270 nM, RXRa partner concentration 90 nM). In a few lines: (§1)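 Each nuclear receptor dimer, without ligand, was incubated for 1 h on custom Agilent 4×180K protein-binding microarrays. Binding was detected with antibodies against each partner (one per run), and scanned fluorescence was regression-normalized. The binding z-scores are referenced to random human genomic background probes.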

In assay [2] the test system is LXRa:RXRa (NR concentration 270 nM, RXRa partner concentration 90 nM). In a few lines:
as §1

Assay [3] relates to LXRa homodimer (NR concentration 270 nM). In a few lines:
as §1

The subject of assay [4] is LXRb:RXRa (NR concentration 270 nM, RXRa partner concentration 90 nM). In a few lines: as §1
Assay [5] relates to LXRb homodimer (NR concentration 270 nM). In a few lines:
as §1

For assay [6], the system named is PPARa:RXRa (NR concentration 270 nM, RXRa partner concentration 90 nM). An outline of the steps: as §1
Assay [7] has as its system PPARg:RXRa (NR concentration 180 nM, RXRa partner concentration 90 nM). In a few lines:
as §1

The subject of assay [8] is PPARg:RXRa 270nM:90nM, anti-RXR (NR concentration 270 nM, RXRa partner concentration 90 nM). In a few lines:
as §1

Assay [9] relates to PPARg:RXRa 30nM:10nM, anti-RXR (NR concentration 30 nM, RXRa partner concentration 10 nM). In a few lines: as §1
Assay [10] has as its system PPARg:RXRa 90nM:30nM, anti-RXR (NR concentration 90 nM, RXRa partner concentration 30 nM). An outline of the steps: as §1
For assay [11], the system named is PPARg:RXRa DBDmut IVT, anti-RXR (DBD mutation: RXRa K156A/R161A, NR concentration 270 nM, RXRa partner concentration 90 nM). In a few lines: as §1
The subject of assay [12] is PPARg:RXRa IVT, anti-PPARg (NR concentration 270 nM, RXRa partner concentration 90 nM). An outline of the steps: as §1
For assay [13], the system named is PPARg DBDmut:RXRa IVT, anti-PPARg (DBD mutation: PPARg1 K132A/R137A, NR concentration 270 nM, RXRa partner concentration 90 nM). An outline of the steps:
as §1

In assay [14] the test system is PPARg DBDmut IVT, anti-PPARg (DBD mutation: PPARg1 K132A/R137A, NR concentration 270 nM). In a few lines:
as §1

Assay [15] has as its system PPARg homodimer (NR concentration 180 nM). In a few lines:
as §1

Assay [16] deals with PXR:RXRa (NR concentration 270 nM, RXRa partner concentration 90 nM). In a few lines: as §1
Assay [17] relates to PXR homodimer (NR concentration 270 nM). An outline of the steps:
as §1

In assay [18] the test system is RARa:RXR (NR concentration 270 nM, RXRa partner concentration 90 nM). An outline of the steps:
as §1

Assay [19] deals with RARa homodimer (NR concentration 270 nM). An outline of the steps:
as §1

Assay [20] has as its system RARb:RXRa (NR concentration 270 nM, RXRa partner concentration 90 nM). An outline of the steps:
as §1

As for ATCTCTAGGTAACAAATTCAGTGAAAGAGAGGAC, the PBM binding z-score was found to be 0.723 in assay [1]; 0.714 in assay [2]; 0.441 in [3]; 0.288 in assay [4]; 1.15 in assay [5]; 0.552 in assay [6]. The PBM binding z-score in assay [7] is 0.558; in assay [8], 0.598; in assay [9], 0.83; in assay [10] it was 0.732; in assay [11], 2.5; in [12], 2.57. Besides, the PBM binding z-score in assay [13] came to 1.67; in [14] it was 1.65; in assay [15] it was 0.744; in [16], 0.225; in assay [17], 0.486; in [18] it was 0.657. In addition, the PBM binding z-score was 1.4 in assay [19] and 0.701 in [20].

In the case of TCTTGTAGATCAAAGGTTAGGAAAGCCGAAGCCT, the PBM binding z-score in assay [1] was 1.26; in [2], 1.45; in [3], -0.217; in assay [4], 1.24; in assay [5], -0.196; in assay [6], 4.06. The PBM binding z-score in assay [7] turned out to be 7.63; in assay [8] it was 7.57; in [9], 7.89; in [10] it was 9.05; in [11], 2.13; in assay [12] it was 3.42. For the same sequence, the PBM binding z-score in assay [13] was 0.503; in assay [14] it was 0.103; in [15], 1.92; in assay [16] it was 1.04; in assay [17], -0.482; in assay [18], 2.02. Further, the PBM binding z-score is 0.262 in assay [19] and 1.4 in assay [20].

As for CCTGCTAGGTCAATGGCCAGCTAAAGCAGCTCGC, the PBM binding z-score in assay [1] is 3.11; in assay [2] it was 2.72; in assay [3] it was -0.17; in [4], 1.39; in assay [5], -0.454; in [6], 2.73. Also, the PBM binding z-score was determined as 1.84 in assay [7]; 2.65 in assay [8]; 0.293 in assay [9]; 1.8 in assay [10]; 4.15 in assay [11]; 3.04 in assay [12]. Further, the PBM binding z-score in assay [13] was -1.08; in assay [14] it was -1.25; in assay [15] it was 0.733; in assay [16], 0.566; in [17], -0.775; in [18], 1.31. Further, the values for the PBM binding z-score in [19] and in assay [20] were -0.563 and 3.73, respectively.

Consider CCGAGTAGGGTATGGGGCATTCAGGCAACGGTGA, for which the PBM binding z-score in assay [1] was -0.164; in assay [2], -0.318; in assay [3] it was -0.305; in [4], 0.261; in assay [5], -0.00353; in assay [6], 1.14. Further, the PBM binding z-score came to 2.09 in assay [7]; 3.6 in assay [8]; 1.5 in [9]; 3.18 in assay [10]; 0.659 in assay [11]; 1.58 in [12]. The PBM binding z-score in [13] was -0.658; in assay [14] it was -0.796; in assay [15], 0.951; in assay [16] it was -0.379; in assay [17], -0.14; in assay [18], -0.154. In addition, the PBM binding z-score in assay [19] is 0.135; in assay [20] it was 0.278.

For the sequence CCGACTGGGGAAAGGTTACCATAACGCACAGCCA, the PBM binding z-score is 0.564 in assay [1]; 1.86 in assay [2]; 0.0866 in assay [3]; 1.75 in assay [4]; -0.554 in assay [5]; 2.76 in [6]. The PBM binding z-score in [7] came to 2.69; in [8] it was 3.64; in assay [9] it was 1.61; in assay [10], 3.26; in [11], 0.181; in [12] it was 0.852. Besides, the PBM binding z-score was -0.712 in assay [13]; -0.726 in assay [14]; 1.01 in [15]; 1.26 in assay [16]; 0.0491 in [17]; 1.9 in [18]. Also, the PBM binding z-score in assay [19] is 0.439; in assay [20] it was 1.74.

For CGTACTGGGCCAAAAAGGTCATTGATGCCGATAA, the PBM binding z-score is 3.72 in assay [1]; 4.43 in [2]; 2.93 in assay [3]; 4.25 in assay [4]; 0.293 in assay [5]; 4.69 in [6]. Further, the PBM binding z-score was 3.65 in [7]; 4.22 in [8]; 1.71 in assay [9]; 3.72 in [10]; 4.13 in assay [11]; 3.76 in assay [12]. The PBM binding z-score in [13] is -0.0861; in assay [14], -0.32; in assay [15], 3.08; in [16], 4.6; in [17], 3.5; in [18], 4.94. The values for the PBM binding z-score in assay [19] and in [20] were 1.6 and 3.87, respectively.
